This note sets out measurements from PubChem BioAssay (NCATS).

Inconclusive results are not listed.

A short description of the first assay: qHTS for identification of novel therapeutic agents for treatment of microphthalmiaassociated transcription factor (MiT) renal cell carcinoma (RCC) (AID 1963991). Particulars: TFE3-RCC UOK109 viability, CellTiter-Glo, 48 h; measured here: UOK109 Z-AUC; stronger effect = lower value. Put shortly:
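Three TFE3-fusion RCC lines (UOK109, UOK124, UOK145), 500 cells/well in complete medium, were treated with MIPE 4.0 compounds for 48 hours at 37 C. Viability was by CellTiter-Glo luminescence, normalized to DMSO (100%) and empty wells (0%); curves fitted over 11 concentrations.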
For orientation: In qHTS, concentration-response curves come from the screen itself.
As for `C[C@H](c1ccc(F)cc1CCCC(=O)O)N(c1cc(F)ccc1F)S(=O)(=O)c1ccc(Cl)cc1`, the z-score is 0.174.

In turn, `Cc1cn([C@@H]2C[C@@H](O)[C@H](CO)O2)c(=O)[nH]c1=O` showed a z-score of 0.973.

On to `CCOC(=O)[C@@H](N)CCC(=O)N[C@@H](CSCc1ccccc1)C(=O)N[C@@H](C(=O)OCC)c1ccccc1`, for which the z-score is -0.0164.

The compound `CC(C)C[C@@H](N)[C@H](O)C(=O)N[C@H](C(=O)N[C@H](C(=O)N[C@@H](CC(=O)O)C(=O)O)C(C)C)C(C)C` came in with a z-score of 0.245.

Take `CC[C@H](C=C[C@@H](C)[C@H]1CC[C@H]2[C@@H]3CC=C4C[C@@H](O)CC[C@]4(C)[C@@H]3CC[C@]12C)C(C)C`: the z-score is 0.875.

`Cc1nc2c([nH]1)CCN(C(=O)c1ccc(NC(=O)c3ccccc3-c3ccccc3)cc1)c1ccccc1-2`: the z-score is -0.104.

`COc1nc(C)cnc1NS(=O)(=O)c1cccnc1-c1ccc(-c2nnco2)cc1`: the z-score came out at 1.22.

As for `CC1=C(C(=O)Nc2cc3cn[nH]c3cc2F)C(c2ccc(C(F)(F)F)cc2)CC(=O)N1` (centres undefined), the z-score was found to be 0.673.

The compound `N[C@@H](CC(=O)N1CCn2c(nnc2C(F)(F)F)C1)Cc1cc(F)c(F)cc1F` had a z-score of 0.736.

`NCC1CCC(C(=O)O)CC1` (centres undefined) returned a z-score of 0.68.

With `C#CCN(C)CC1=Cc2ccccc2Oc2ccccc21`, the z-score is -0.41.

`CCCCOCCOc1nc(-c2ccc(C(=O)O)c(F)c2)sc1C` registered a z-score of 1.12.

In turn, `Cc1ccccc1C(C(=O)NC1CCCCC1)N(C(=O)CNc1ccc(C#N)cc1)c1cccc(F)c1` (centres undefined) registered a z-score of 0.515.

`CCN(CCO)CCCOc1ccc2c(Nc3cc(CC(=O)Nc4cccc(F)c4)[nH]n3)ncnc2c1` showed a z-score of 0.018.

`Cc1cc(OCCCS(C)(=O)=O)cc(C)c1-c1cccc(COc2ccc3c(c2)OC[C@H]3CC(=O)O)c1` yielded a z-score of 0.542.

`Cc1cc2c(cc1C1(c3ccc(C(=O)O)cn3)CC1)C(C)(C)CCC2(C)C`: the z-score was found to be 1.13.

Compound `CCOC(=O)N1c2ccc(C(F)(F)F)cc2[C@@H](N(Cc2cc(C(F)(F)F)cc(C(F)(F)F)c2)C(=O)OC)C[C@H]1CC` yielded a z-score of 0.825.

Turning to `CCCCC(F)(F)[C@@]1(O)CC[C@H]2[C@H](CC(=O)[C@@H]2CCCCCCC(=O)O)O1`, the z-score is 0.852.

The same assay, now with this note: TFE3-RCC viability, CellTiter-Glo, 48 h; measured here: UOK124 Z-AUC; stronger effect = lower value.
For the compound `C[C@H](c1ccc(F)cc1CCCC(=O)O)N(c1cc(F)ccc1F)S(=O)(=O)c1ccc(Cl)cc1`, the z-score is -0.0423.

Turning to `Cc1cn([C@@H]2C[C@@H](O)[C@H](CO)O2)c(=O)[nH]c1=O`, the z-score came to 1.9.

Consider `CCOC(=O)[C@@H](N)CCC(=O)N[C@@H](CSCc1ccccc1)C(=O)N[C@@H](C(=O)OCC)c1ccccc1`, for which the z-score was found to be 0.492.

The compound `CC(C)C[C@@H](N)[C@H](O)C(=O)N[C@H](C(=O)N[C@H](C(=O)N[C@@H](CC(=O)O)C(=O)O)C(C)C)C(C)C` came in with a z-score of 0.596.

For the compound `CC[C@H](C=C[C@@H](C)[C@H]1CC[C@H]2[C@@H]3CC=C4C[C@@H](O)CC[C@]4(C)[C@@H]3CC[C@]12C)C(C)C`, the z-score worked out at 0.915.

Consider `Cc1nc2c([nH]1)CCN(C(=O)c1ccc(NC(=O)c3ccccc3-c3ccccc3)cc1)c1ccccc1-2`, for which the z-score came out at 0.486.

In turn, `COc1nc(C)cnc1NS(=O)(=O)c1cccnc1-c1ccc(-c2nnco2)cc1` yielded a z-score of 0.956.

In turn, `CC1=C(C(=O)Nc2cc3cn[nH]c3cc2F)C(c2ccc(C(F)(F)F)cc2)CC(=O)N1` (centres undefined) yielded a z-score of 0.25.

As to `N[C@@H](CC(=O)N1CCn2c(nnc2C(F)(F)F)C1)Cc1cc(F)c(F)cc1F`, the z-score is 0.907.

Turning to `NCC1CCC(C(=O)O)CC1` (centres undefined), the z-score was 0.972.

Turning to `C#CCN(C)CC1=Cc2ccccc2Oc2ccccc21`, the z-score is 0.413.

`CCCCOCCOc1nc(-c2ccc(C(=O)O)c(F)c2)sc1C` came in with a z-score of 0.152.

`Cc1ccccc1C(C(=O)NC1CCCCC1)N(C(=O)CNc1ccc(C#N)cc1)c1cccc(F)c1` (centres undefined) gave a z-score of 0.305.

In turn, `CCN(CCO)CCCOc1ccc2c(Nc3cc(CC(=O)Nc4cccc(F)c4)[nH]n3)ncnc2c1` showed a z-score of 0.316.

`Cc1cc(OCCCS(C)(=O)=O)cc(C)c1-c1cccc(COc2ccc3c(c2)OC[C@H]3CC(=O)O)c1` displayed a z-score of 0.159.

With `Cc1cc2c(cc1C1(c3ccc(C(=O)O)cn3)CC1)C(C)(C)CCC2(C)C`, the z-score was -2.74.

The compound `CCOC(=O)N1c2ccc(C(F)(F)F)cc2[C@@H](N(Cc2cc(C(F)(F)F)cc(C(F)(F)F)c2)C(=O)OC)C[C@H]1CC` returned a z-score of 0.72.

Turning to `CCCCC(F)(F)[C@@]1(O)CC[C@H]2[C@H](CC(=O)[C@@H]2CCCCCCC(=O)O)O1`, the z-score came to 0.425.

Staying with this assay, now noted: TFE3-RCC viability, CellTiter-Glo, 48 h; measured here: UOK145 Z-AUC; stronger effect = lower value.
For the compound `C[C@H](c1ccc(F)cc1CCCC(=O)O)N(c1cc(F)ccc1F)S(=O)(=O)c1ccc(Cl)cc1`, the z-score is -0.497.

Compound `Cc1cn([C@@H]2C[C@@H](O)[C@H](CO)O2)c(=O)[nH]c1=O` came in with a z-score of 0.117.

On to `CCOC(=O)[C@@H](N)CCC(=O)N[C@@H](CSCc1ccccc1)C(=O)N[C@@H](C(=O)OCC)c1ccccc1`, for which the z-score came out at 0.0682.

Take `CC(C)C[C@@H](N)[C@H](O)C(=O)N[C@H](C(=O)N[C@H](C(=O)N[C@@H](CC(=O)O)C(=O)O)C(C)C)C(C)C`: the z-score was -0.2.

As to `CC[C@H](C=C[C@@H](C)[C@H]1CC[C@H]2[C@@H]3CC=C4C[C@@H](O)CC[C@]4(C)[C@@H]3CC[C@]12C)C(C)C`, the z-score came out at 1.02.

Turning to `Cc1nc2c([nH]1)CCN(C(=O)c1ccc(NC(=O)c3ccccc3-c3ccccc3)cc1)c1ccccc1-2`, the z-score turned out to be 0.369.

Compound `COc1nc(C)cnc1NS(=O)(=O)c1cccnc1-c1ccc(-c2nnco2)cc1` gave a z-score of 0.662.

As for `CC1=C(C(=O)Nc2cc3cn[nH]c3cc2F)C(c2ccc(C(F)(F)F)cc2)CC(=O)N1` (centres undefined), the z-score is 0.771.

For `N[C@@H](CC(=O)N1CCn2c(nnc2C(F)(F)F)C1)Cc1cc(F)c(F)cc1F`, the z-score turned out to be 0.666.

`NCC1CCC(C(=O)O)CC1` (centres undefined) displayed a z-score of 0.669.

As for `C#CCN(C)CC1=Cc2ccccc2Oc2ccccc21`, the z-score was -1.17.

In turn, `CCCCOCCOc1nc(-c2ccc(C(=O)O)c(F)c2)sc1C` displayed a z-score of 0.316.

Regarding `Cc1ccccc1C(C(=O)NC1CCCCC1)N(C(=O)CNc1ccc(C#N)cc1)c1cccc(F)c1` (centres undefined), the z-score was found to be 0.632.

`CCN(CCO)CCCOc1ccc2c(Nc3cc(CC(=O)Nc4cccc(F)c4)[nH]n3)ncnc2c1` showed a z-score of 0.045.

The compound `Cc1cc(OCCCS(C)(=O)=O)cc(C)c1-c1cccc(COc2ccc3c(c2)OC[C@H]3CC(=O)O)c1` registered a z-score of 0.614.

Take `Cc1cc2c(cc1C1(c3ccc(C(=O)O)cn3)CC1)C(C)(C)CCC2(C)C`: the z-score was found to be 0.66.

The compound `CCOC(=O)N1c2ccc(C(F)(F)F)cc2[C@@H](N(Cc2cc(C(F)(F)F)cc(C(F)(F)F)c2)C(=O)OC)C[C@H]1CC` yielded a z-score of 0.57.

As for `CCCCC(F)(F)[C@@]1(O)CC[C@H]2[C@H](CC(=O)[C@@H]2CCCCCCC(=O)O)O1`, the z-score turned out to be 0.602.
